This passage reports Potency results from PubChem BioAssay (Tox21).

A short description of assay [1]: Nuclear factor erythroid 2-related factor 2/antioxidant responsive element (Nrf2/ARE) small molecule agonists: qHTS cell viability counter screen in human keratinocytes (AID 1919968; active means well fitted curve in the direction sought with a large enough effect in the repeat runs; an effect the other way counts as inactive or inconclusive; further: nearly all actives have a fitted effect of over 55% in size; further: potency means the concentration at half of the fitted maximal effect). The following applies: KeratinoSens HaCaT ARE cells viability, CellTiter-Fluor, 24 h; series mostly up to 92.4 µM. The essentials:
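Cells of the KeratinoSens line were plated at 1,500 per well and left for 5 h before compound transfer from DMSO stocks. After a 23 h incubation (37 C, 5% CO2), CellTiter-Fluor was added. Signal was taken as fluorescence intensity 1 h later.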
For orientation: qHTS replaces the single test concentration by a dilution series.

The nature of assay [2]: Nuclear factor erythroid 2-related factor 2/antioxidant responsive element (Nrf2/ARE) small molecule agonists: luciferase reporter gene qHTS assay in human keratinocytes (AID 1919969). Further: nearly all actives have a fitted effect of over 35% in size. Further: potency means the concentration at half of the fitted maximal effect. The following applies: KeratinoSens HaCaT ARE-luciferase, luminescence, 24 h; series mostly up to 92.4 µM. (In general: Reporter assays use an easily measured gene product as a stand-in for the process of interest.)

The target of assay [3] is KiSS-1 receptor (Homo sapiens) (UniProt Q969F8). Nature of the assay: Human kisspeptin (KISS1R) small molecule agonists, calcium flux assay in KISS1R-HEK293 cells (AID 1920064; active means well fitted curve in the direction sought with a large enough effect in the repeat runs; an effect the other way counts as inactive or inconclusive; further: potency means the concentration at half of the fitted maximal effect). The following applies: KISS1R-HEK293, calcium flux fluorescence, agonist; series mostly up to 76.8 µM. The procedure, abridged:
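Cell line: HEK293, stable human KISS1R. Dye loading 1 h at 37 C after 18 h culture. Read: kinetic fluorescence, 480/540 nm, 3 min at 1 s intervals.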
On the technique in general: Calcium flux is commonly read through the fluorescence of an indicator in the cells.

The nature of assay [4]: G protein-coupled receptor (GPCR) small molecule agonists, calcium flux assay: HEK293 wild type cell line counter screen (AID 1920065). Further: potency means the concentration at half of the fitted maximal effect. The conditions noted are these: HEK293 WT calcium flux, fluorescence, agonist mode; series mostly up to 57.6 µM. The procedure, abridged: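 Tox21 10K compounds, 15 concentrations each in triplicate, pin-transferred in DMSO onto dye-loaded cells; kinetic read at 480/540 nm for 3 min, 1 s intervals.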

Assay [5] can be described thus: p53 small molecule agonists, cell-based qHTS assay with rat liver microsomes (AID 1963578). The following applies: HCT-116 p53RE-bla, beta-lactamase ratio, 16 h; series mostly up to 66 µM. The procedure, abridged:
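Agonist mode in p53RE-bla reporter cells, with compounds co-incubated 16 h at 37 C alongside 0.5 mg/mL rat liver microsomes and 0.5 mg/mL NADPH (final), followed by a 2 h LiveBLAzer detection step.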

Assay [6] is described as follows: p53 small molecule agonists, cell-based qHTS assay: qHTS cell viability counter screen (AID 1963581). Further: nearly all actives have a fitted effect of over 45% in size. The conditions noted are these: p53RE-bla HCT-116 viability, ATP luminescence, 16 h; series mostly up to 66 µM. The procedure, abridged:
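ATP content measured by luminescence in HCT-116 p53RE-bla cells treated 16 h at 37 C, same wells as the reporter screen.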

Assay [7] is described as follows: p53 small molecule agonists, cell-based qHTS assay (AID 1963582; active means well fitted activation curve with a large enough effect in the signal ratio in the repeat runs, not every such curve was filed as active; the % refers to the signal ratio). The conditions noted are these: HCT-116 p53RE-bla reporter, beta-lactamase FRET ratio, 16 h; series mostly up to 66 µM. The essentials: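 16 h compound exposure (37 C) of p53 response element–bla cells, preceded by 5 h recovery at 37 C/5% CO2; read-out via LiveBLAzer B/G FRET substrate, 2 h RT, fluorescence intensity.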

The target of assay [8] is 5-hydroxytryptamine receptor 2A (Homo sapiens) (UniProt P28223). As to the kind of experiment: 5-hydroxytryptamine receptor 2A (HTR2A) small molecule antagonists, cell-based qHTS assay (AID 1963586). Further: nearly all actives have a fitted effect of over 45% in size. The conditions noted are these: HTR2A-CHO cells, DOI-induced calcium flux, fluorescence; series mostly up to 61.5 µM. The essentials: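 CHO cells stably expressing human HTR2A were plated for 18 h at 37 C, then loaded with calcium dye for 1 h. Compounds were preincubated 5 min at room temperature before DOI (4 nM solution) was added. Kinetic fluorescence was read for 3 min.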
5-hydroxytryptamine receptor 2A (Homo sapiens), sequence (P28223 whole entry, looked up): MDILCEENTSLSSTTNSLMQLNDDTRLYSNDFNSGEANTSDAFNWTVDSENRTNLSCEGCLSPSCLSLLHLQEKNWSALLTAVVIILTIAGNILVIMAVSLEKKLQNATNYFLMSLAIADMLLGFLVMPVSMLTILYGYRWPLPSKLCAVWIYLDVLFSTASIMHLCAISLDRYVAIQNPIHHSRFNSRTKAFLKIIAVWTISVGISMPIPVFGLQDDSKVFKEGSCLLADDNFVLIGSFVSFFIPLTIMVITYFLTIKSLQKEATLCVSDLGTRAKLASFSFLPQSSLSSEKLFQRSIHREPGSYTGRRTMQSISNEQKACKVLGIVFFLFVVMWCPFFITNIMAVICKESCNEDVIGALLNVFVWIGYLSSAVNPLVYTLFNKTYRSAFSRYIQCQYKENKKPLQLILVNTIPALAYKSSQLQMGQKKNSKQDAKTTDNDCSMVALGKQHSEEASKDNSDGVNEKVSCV

Assay [9] has as its target Muscarinic acetylcholine receptor M1 (Homo sapiens) (UniProt P11229). As to the kind of experiment: Cholinergic receptor muscarinic 1 (CHRM1) small molecule agonists, cell-based qHTS assay (AID 1963589). Further: nearly all actives have a fitted effect of over 35% in size. Further: potency means the concentration at half of the fitted maximal effect. The following applies: CHRM1-CHO cells, agonist mode, calcium flux fluorescence; series mostly up to 76.8 µM. The essentials: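 Homogeneous fluorescence calcium flux, agonist mode. Human M1-expressing CHO cells; compound dosed at 15 concentrations, three independent runs; signal sampled every 1 sec.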

The target of assay [10] is D(2) dopamine receptor (Homo sapiens) (UniProt P14416). As to the kind of experiment: Dopamine D2 receptor (DRD2) small molecule antagonists, cell-based qHTS assay (AID 1963595; active means well fitted inhibition curve with a large enough effect in the signal ratio in the repeat runs, with a control signal flat; the % refers to the signal ratio; further: potency means the concentration at half of the fitted maximal effect). The following applies: HEK293-DRD2 cAMP HTRF antagonist mode; series mostly up to 92.4 µM. The procedure, abridged: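 Antagonist mode in DRD2-HEK293 cells: after compound addition with 0.1 mM Ro20-1724, cells received quinpirole (12 nM) and NKH477 (200 nM) for 30 min at room temperature; HTRF cAMP read after 1 h detection.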
D(2) dopamine receptor (Homo sapiens), sequence (P14416 whole entry, looked up): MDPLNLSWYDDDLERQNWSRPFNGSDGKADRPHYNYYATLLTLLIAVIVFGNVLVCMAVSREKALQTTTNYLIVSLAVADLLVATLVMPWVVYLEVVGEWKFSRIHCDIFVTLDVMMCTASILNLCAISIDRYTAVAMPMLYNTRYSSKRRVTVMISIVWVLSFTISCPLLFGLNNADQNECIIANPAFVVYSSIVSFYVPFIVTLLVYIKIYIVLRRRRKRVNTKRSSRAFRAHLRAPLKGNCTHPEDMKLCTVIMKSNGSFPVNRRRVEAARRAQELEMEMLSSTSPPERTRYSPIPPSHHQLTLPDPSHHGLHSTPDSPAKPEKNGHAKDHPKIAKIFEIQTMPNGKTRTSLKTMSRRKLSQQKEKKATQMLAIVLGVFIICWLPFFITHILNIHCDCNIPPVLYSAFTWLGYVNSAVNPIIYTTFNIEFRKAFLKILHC

Assay [11] is described as follows: p53 small molecule agonists, cell-based qHTS assay with human liver microsomes: qHTS cell viability counter screen (AID 1963579). Further: nearly all actives have a fitted effect of over 45% in size. The following applies: p53RE-bla HCT-116 viability, ATP luminescence, 16 h, HLM; series mostly up to 66 µM. The procedure, abridged:
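Metabolically activated exposure: compounds, human liver microsomes and NADPH (0.5 mg/mL final apiece) were added to p53RE-bla cells seeded 5 h earlier, left 16 h at 37 C, and then assessed for viability by CellTiter-Glo luminescence.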

Assay [12] can be described thus: p53 small molecule agonists, cell-based qHTS assay with rat liver microsomes: qHTS cell viability counter screen (AID 1963580). Further: nearly all actives have a fitted effect of over 45% in size. The conditions noted are these: p53RE-bla HCT-116 + rat microsomes, ATP viability, 16 h; series mostly up to 66 µM. The procedure, abridged:
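Luminescent ATP readout (CellTiter-Glo, 30 min at room temperature) reports viability of p53RE-bla HCT-116 cells after 16 h at 37 C with test compounds under metabolic activation by rat liver microsomes and NADPH at 0.5 mg/mL final each.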

For assay [13], the target named is 5-hydroxytryptamine receptor 2A (Homo sapiens) (UniProt P28223). As to the kind of experiment: 5-hydroxytryptamine receptor 2A (HTR2A) small molecule agonists, cell-based qHTS assay (AID 1963587). Further: nearly all actives have a fitted effect of over 30% in size. The conditions noted are these: HTR2A-CHO cells, calcium flux fluorescence, agonist mode; series mostly up to 76.8 µM. The procedure, abridged: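 HTR2A-CHO cells, plated 18 h at 37 C/5% CO2, dye-loaded 1 h at 37 C; compounds in DMSO added by pin tool (agonist mode). Intracellular calcium flux read as kinetic fluorescence on FDSS over 2 min at 1 s intervals.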

Assay [14] deals with Muscarinic acetylcholine receptor M1 (Homo sapiens) (UniProt P11229). Nature of the assay: Cholinergic receptor muscarinic 1 (CHRM1) small molecule antagonists, cell-based qHTS assay (AID 1963588). Further: nearly all actives have a fitted effect of over 40% in size. The following applies: CHRM1-CHO antagonist mode, calcium flux fluorescence; series mostly up to 61.5 µM. The essentials:
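Compounds were tested at 15 concentrations in three independent runs. Dye-loaded CHRM1-CHO cells were exposed 5 min at room temperature before stimulation by acetylcholine added at 50nM. Intracellular calcium was read kinetically on FDSS for 3 min.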

The nature of assay [15]: cAMP Responsive Elements (CRE) small molecule agonists, cell-based qHTS assay (AID 1963590). The following applies: CRE-bla HEK293T, beta-lactamase FRET ratio, 3 h; series mostly up to 92.4 µM. The procedure, abridged:
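HEK 293T cells stably bearing CRE-bla were plated at 2,000 cells per well and rested 18 h. Compounds, positive controls or DMSO were added for 3 h at 37 C. LiveBLAzer B/G substrate was then loaded for 2 h at room temperature.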

Assay [16] is described as follows: cAMP Responsive Elements (CRE) small molecule antagonists, cell-based qHTS assay (AID 1963591; active means well fitted inhibition curve with a large enough effect in the signal ratio in the repeat runs, not every such curve was filed as active; the % refers to the signal ratio). The following applies: CRE-bla HEK293T, beta-lactamase FRET ratio; series mostly up to 92.4 µM. The procedure, abridged: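 First, CRE-bla HEK293T cells settled 18 h at 37 C. Next, compound and 0.25 uM final NKH477 were applied for 3 h. Last, LiveBLAzer B/G substrate was loaded for 2 h at room temperature.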

For assay [17], the target named is Beta-2 adrenergic receptor (Homo sapiens) (UniProt P07550). Nature of the assay: Adrenergic beta2 receptor (ADRB2) small molecule antagonists, cell-based qHTS assay (AID 1963592). Further: nearly all actives have a fitted effect of over 50% in size. The following applies: CHO-ADRB2 cells, isoproterenol-stimulated cAMP HTRF ratio, 0.5 h; series mostly up to 92.4 µM. The essentials: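 Assay format: CHO-ADRB2 cells, 18-20hr seeding at 37C/5% CO2, then compound plus 1nM isoproterenol agonist mix for 0.5hr RT. Homogeneous time-resolved fluorescence cAMP detection after 1hr, expressed as 665/615 nm ratio.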
Beta-2 adrenergic receptor (Homo sapiens), sequence (P07550 whole entry, looked up): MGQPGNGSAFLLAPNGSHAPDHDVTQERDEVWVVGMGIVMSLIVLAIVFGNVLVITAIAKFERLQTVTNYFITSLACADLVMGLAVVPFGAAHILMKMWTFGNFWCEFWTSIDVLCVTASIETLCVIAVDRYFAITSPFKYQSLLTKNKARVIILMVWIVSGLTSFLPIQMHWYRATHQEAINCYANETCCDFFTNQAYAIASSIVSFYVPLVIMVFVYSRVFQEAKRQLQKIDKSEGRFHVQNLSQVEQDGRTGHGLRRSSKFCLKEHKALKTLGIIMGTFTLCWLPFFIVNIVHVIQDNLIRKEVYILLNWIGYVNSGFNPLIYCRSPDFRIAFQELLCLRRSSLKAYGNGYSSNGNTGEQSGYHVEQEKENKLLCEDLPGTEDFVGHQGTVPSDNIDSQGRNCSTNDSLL

The target of assay [18] is D(2) dopamine receptor (Homo sapiens) (UniProt P14416). As to the kind of experiment: Dopamine D2 receptor (DRD2) small molecule agonists, cell-based qHTS assay (AID 1963594). Further: nearly all actives have a fitted effect of over 35% in size. The conditions noted are these: HEK293-DRD2 cAMP HTRF, agonist mode, 30 min; series mostly up to 92.4 µM. The procedure, abridged: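 HEK293 cells stably expressing DRD2 were cultured 24 h at 37 C, then given Ro20-1724 (0.1 mM final) and compounds for 10 min at room temperature. NKH477 (200nM) was then added for 30 min. cAMP was read by HTRF.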

Values without a mark were called inactive. Inconclusive results are not listed. Activity calls are given as the source filed them. Unless noted, the call rests on the fitted dose curve.

KiSS-1 receptor (Homo sapiens), sequence (Q969F8 whole entry, looked up): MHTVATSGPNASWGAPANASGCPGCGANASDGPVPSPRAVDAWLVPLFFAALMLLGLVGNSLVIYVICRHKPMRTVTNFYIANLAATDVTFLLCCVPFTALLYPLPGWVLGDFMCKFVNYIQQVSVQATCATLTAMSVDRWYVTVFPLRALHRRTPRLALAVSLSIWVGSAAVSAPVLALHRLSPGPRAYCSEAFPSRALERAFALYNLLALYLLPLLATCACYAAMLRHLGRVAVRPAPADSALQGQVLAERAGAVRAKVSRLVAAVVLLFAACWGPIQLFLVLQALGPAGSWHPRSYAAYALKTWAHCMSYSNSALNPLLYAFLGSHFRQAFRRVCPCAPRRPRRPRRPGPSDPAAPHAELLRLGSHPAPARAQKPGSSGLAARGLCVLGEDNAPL
Muscarinic acetylcholine receptor M1 (Homo sapiens), sequence (P11229 whole entry, looked up): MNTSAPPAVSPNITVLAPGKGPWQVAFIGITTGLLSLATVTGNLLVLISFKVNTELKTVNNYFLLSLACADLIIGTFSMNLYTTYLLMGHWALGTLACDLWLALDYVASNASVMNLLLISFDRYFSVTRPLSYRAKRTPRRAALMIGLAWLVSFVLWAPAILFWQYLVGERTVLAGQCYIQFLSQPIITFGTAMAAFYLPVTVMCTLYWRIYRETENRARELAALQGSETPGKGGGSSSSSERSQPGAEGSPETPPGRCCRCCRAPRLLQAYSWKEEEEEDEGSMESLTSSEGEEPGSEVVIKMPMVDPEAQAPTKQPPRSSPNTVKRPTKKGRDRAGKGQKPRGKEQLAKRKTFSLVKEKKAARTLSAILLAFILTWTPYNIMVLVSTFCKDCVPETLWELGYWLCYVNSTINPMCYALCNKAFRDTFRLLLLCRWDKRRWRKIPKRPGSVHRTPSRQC

For `CN(C)S(=O)(=O)N(SC(F)(Cl)Cl)c1ccccc1`, the Potency in assay [1] is 13.7 µM (active); in [2], 4.86 µM (active); in assay [3], 54.9 µM (active); in assay [4], 38.9 µM (active); in [9], 43.6 µM (active); in [10], 5.45 µM (active). The Potency entry in assay [5], in assay [6], in assay [7] and in [8] was “inactive” each time.

As to `CCOP(=S)(OCC)Oc1ccc(S(C)=O)cc1` (stereo not given), the Potency entry in [1], in assay [2], in assay [3], in assay [4], in [11] and in assay [12] was “inactive” throughout. For the same compound, the Potency entry in assay [6], in assay [8], in assay [13], in [14], in assay [15] and in assay [16] was “inactive” in each case. In addition, the Potency entry in assay [17], in assay [18] and in assay [10] was “inactive” in each case.

In the case of `O=S(=O)(O)C(F)(F)C(F)(F)C(F)(F)C(F)(F)F`, the Potency result in assay [1], in assay [3], in assay [4], in [5], in [13] and in assay [14] was “inactive” throughout. Further, the Potency entry in assay [17] and in assay [10] was “inactive” each time. Also, the Potency in assay [2] was 72.7 µM (active).

As to `CCSC(=O)N(CC)C1CCCCC1`, the Potency entry in [1], in assay [2], in assay [3], in assay [4], in assay [11] and in assay [12] was “inactive” throughout. The Potency entry in assay [6], in assay [8], in assay [13], in assay [14], in assay [9] and in assay [15] was “inactive” throughout. Also, the Potency result in [16], in assay [17], in assay [18] and in assay [10] was “inactive” throughout.

As to `CCOP(=O)(Sc1ccccc1)Sc1ccccc1`, the Potency entry in assay [1], in assay [3], in [4], in [11], in assay [6] and in assay [8] was “inactive” in each case. The Potency entry in assay [13], in [14], in assay [9], in [15], in assay [16] and in assay [17] was “inactive” throughout. The Potency entry in [18] and in assay [10] was “inactive” in each case. Moreover, the Potency in assay [2] was 61.1 µM (active).
